The list is not random: actives were taken first. Their share in the collection is about 2%.
PKA-R2B activ = PKA-R2B complex activation. 0.079% of 340,000 active. activation, % at 11.4 µM. PKA-R2B holoenzyme dissociation, Cy5-IP20 fluorescence polarization; R2B truncated from residue 108, S112A mutant; 0% DMSO only, 100% 113 µM cGMP. P22694+P31323;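 active means activation above a cutoff set at the mean over all compounds plus 3 SD, cut at about 18% in these data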;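 further: higher means more holoenzyme dissociation and a rise in polarization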
Target sequence (P31323 whole entry, looked up, other chains not shown, the tested form may be a part): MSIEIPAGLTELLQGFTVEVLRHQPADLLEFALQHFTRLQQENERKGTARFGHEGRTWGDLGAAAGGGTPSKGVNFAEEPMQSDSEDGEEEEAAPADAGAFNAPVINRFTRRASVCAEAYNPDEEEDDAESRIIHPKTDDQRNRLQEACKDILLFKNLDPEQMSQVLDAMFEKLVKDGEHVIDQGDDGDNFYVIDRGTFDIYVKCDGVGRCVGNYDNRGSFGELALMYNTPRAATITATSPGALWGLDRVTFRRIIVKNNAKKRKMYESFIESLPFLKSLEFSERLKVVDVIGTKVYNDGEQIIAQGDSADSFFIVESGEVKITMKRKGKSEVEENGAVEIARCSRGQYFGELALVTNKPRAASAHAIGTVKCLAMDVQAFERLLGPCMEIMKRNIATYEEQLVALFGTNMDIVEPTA
Mot1-301 SUMO = SUMOylation pathway inhibition by Mot1-301 growth rescue; growth rescue, % at 18.8 µM; S. cerevisiae Mot1-301 growth rescue, ATP luminescence, 38.5C; percent above DMSO median, 100 means doubled; 1% of 320,000 active;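 active means every valid replicate shows activation above 250% relative to neutral control wells; inactive means the rest, any valid replicate at or below 250%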;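 further: OY570 slx delta 5 strain wells were the positive control but not used for scaling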
PKA-R1A act = activates the PKA-R1A holoenzyme complex. P00514+P68181. PKA-R1A dissociation, Cy5-IP20 fluorescence polarization; scaled: DMSO 0%, 113 µM cGMP 100%. activation, % at 11.4 µM. 0.083% of 340,000 active. AID 504707;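 active means percent activation above the mean of all tested compounds plus 3 SD, cut at about 19% in these data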;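 further: higher means more PKAc released from R1A so a rise in polarization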
MsrA inh = inhibits bovine methionine sulfoxide reductase A | AID 651718 | purified bovine MsrA, absorbance read-out | 0.75% of 360,000 active | inhibition, % at 15.5 µM; in the data active means inhibition above about 4.5%;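 further: 0% = vehicle wells with enzyme and 100% = reference inhibitor wells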
MsrA act = activators of bovine methionine sulfoxide reductase A; 0.3% of 360,000 active; purified bovine MsrA, absorbance read-out; activation, % at 10.6 µM; AID 602163; in the data active means activation above about 7.5%;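 further: 0% = vehicle and 100% = reference activator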
Yeast Mot1 SUMO = inhibits SUMO pathway, affecting Mot1-301 yeast growth; shares compounds with Mot1-301 SUMO; S. cerevisiae Mot1-301 galactose growth, ATP luminescence, 24 h; -100 = growth of slx-deleted rescue strain; growth activity, percent, % at 42 µM; 2,300 tested, under 10 active; AID 493004;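 active means Signal drops as the depositor expects, and the fitted half-maximal dose is no more than ten times the top valid tested dose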;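 further: more negative values mean stronger growth rescue toward the control strain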
Numbers without * were called inactive; / = not tested or not shown; + = active, no number.

SMILES	PKA-R2B activ	Mot1-301 SUMO	PKA-R1A act	MsrA inh	MsrA act	Yeast Mot1 SUMO
O=C(CSc1cccc[n+]1[O-])N1CCc2ccccc21	0.5	898.4*	12.4	-0.7	-1.1	-0.6
Cc1ccc(SCC(=O)O/N=C(\N)c2cccc([N+](=O)[O-])c2)cc1	5.1	+	-1.4	-0.1	2.2	-0.4
O=C(CSc1ncccn1)c1ccccc1Br	-5.3	435.6*	3.6	0.9	-1.9	-1.3
CC1CCN(C(=O)c2cc(N3C(=O)C4C5CCC(C5)C4C3=O)ccc2Cl)CC1 (stereo unspecified)	/	-23.8	/	/	/	/
CCS(=O)(=O)C1=NN2C(=N)/C(=C\c3ccc(OS(=O)(=O)c4ccccc4)cc3)C(=O)N=C2S1	1.1	7.8	-9.2	/	-3.7	/
NNC(=O)c1oc2nc(-c3ccccc3)cc(-c3ccccc3)c2c1N	-3.6	477.0*	3.9	0.7	-1.2	-0.2
COc1cc(Nc2cc(C)nc3ncnn23)cc(OC)c1OC	-0.4	-14.0	8.9	1.1	0.4	/
Fc1ccc2cc(C3=CCCCC3)ncc2c1	/	/	/	0.0	/	/
COc1cccc(C2CC(c3cccc(NS(C)(=O)=O)c3)=NN2C(=O)c2ccccc2)c1OC (stereo unspecified)	-7.6	386.9*	-3.0	1.1	-3.1	0.1
COc1c(OC)c(O)c2c(=O)c(O)c(-c3ccccc3)oc2c1OC	1.1	-3.9	-15.1	0.6	-1.1	/
Cc1nc2c3ccccc3nc(NNC(=O)CCC(=O)N3CCCC(C)C3)n2n1 (stereo unspecified)	-8.9	455.0*	1.4	-0.5	-3.0	0.0
Cc1ccc(S(=O)(=O)N2C[C@H]3C(=O)C[C@@H](c4ccccc4)N(S(=O)(=O)c4ccc(Br)cc4)[C@H]3C[C@H]2c2ccccc2)cc1	/	/	/	0.6	-1.0	/
CCNC(=S)Nc1ccc(C)c(S(=O)(=O)Nc2ccccc2OC)c1	-1.4	398.3*	-6.5	-0.9	-5.2	-0.6
CN1CCCCC(NC(=O)c2ccc(Cl)cc2Cl)C1=O (stereo unspecified)	/	/	/	0.6	/	/
COC(=O)c1[nH]c2ccccc2c1NC(=O)CN1CCN(C/C=C/c2ccccc2)CC1	9.3	128.9	0.9	-0.6	-5.5	/
CN(C)C(=O)C(CCN1CCC(O)(c2ccc(Cl)cc2)CC1)(c1ccccc1)c1ccccc1	6.7	47.1	-2.6	-1.4	0.8	/
O=C(Nc1nccs1)c1ccc(S(=O)(=O)N2CCCCC2)cc1	-6.1	-6.6	4.5	2.0	-1.9	/
CCCCOc1ccc(C(=O)Nc2ccc(N3CCN(C)CC3)cc2)cc1	-1.7	+	2.9	0.0	-3.2	0.3
CN(C)CCOC(=O)CCc1ccccc1	0.3	560.1*	6.5	0.0	-1.7	-0.1
COc1ccc(S(=O)(=O)NCC(=O)N(CC(=O)NCC2CCCO2)c2ccccc2C)cc1 (stereo unspecified)	-10.1	920.9*	-1.9	-0.3	-10.1	0.9
COc1ccc(-c2nnc(SCC(=O)NCc3ccco3)o2)cc1	-5.3	-2.2	-11.1	0.0	-4.1	/
COc1c(C)cc(C(O)c2ncc(-c3ccccc3C(F)(F)F)[nH]2)cc1C (stereo unspecified)	/	/	/	2.0	-1.8	/
CCc1ccc(NC(=O)c2ccc3nc(N)sc3c2)cc1	-3.9	-10.0	2.9	0.8	-3.9	/
Cc1ccc(-c2csc(C3=C(O)CN(NC(=O)c4ccco4)C3=N)n2)cc1	-1.2	375.5*	-3.0	0.6	-0.3	0.4
O=C(N[C@H](C(=O)N1CCC[C@H]1C(=O)NC1CCCC1)c1ccccc1)c1ccc(Cl)cc1Cl	/	/	/	-0.2	/	/
SMILES	PKA-R2B activ	Mot1-301 SUMO	PKA-R1A act	MsrA inh	MsrA act	Yeast Mot1 SUMO
COC(=O)c1ccc2nc(-c3ccc(OC)c(OC)c3)c(Cc3ccccc3C(F)(F)F)n2c1	/	/	/	-0.3	/	/
COc1ccccc1C(=O)N1CCN(C(=O)[C@H]2O[C@@H](n3cnc(C(N)=O)n3)[C@H](O)[C@@H]2O)CC1	/	/	/	1.6	/	/
O=C(c1ccc(CS(=O)(=O)c2ccccc2)o1)N1CCOCC1	-4.6	371.6*	0.1	1.5	-10.3	1.5
CC(=O)Nc1ccc(C(=O)N2CCCC(c3cc(C(=O)NCc4ccccc4)no3)C2)cc1 (stereo unspecified)	/	/	/	0.6	-1.9	/
CN(C)/C=N/NC(=O)c1ccccc1	9.5	921.0*	1.7	1.7	-2.6	1.1
COCCN1C(=O)[C@H]2C[C@@]13O[C@H](c1ccc(C(F)(F)F)cc1)N=C3C[C@H](c1ccccc1)[C@H]2C	/	/	/	-0.9	/	/
